Drawing on PubChem BioAssay AID1851 (National Center for Advancing Translational Sciences (NCATS), 2009), this text covers AC50 and activity, negative = inhibition for 64 compounds.

Out of some 16,000 compounds screened, about 4,000 (25%) were called active. Roughly 26% stayed inconclusive and do not appear here. A selection follows. A number with no mark means an inactive call. The call rests on the fitted dose curve; in most records, active means well fitted curve in the direction sought with a large enough effect; inconclusive means small, poorly fitted or top-dose-only effect, or effect the other way; inactive means no such curve, though single readings can be large or run the other way.
On the % scale 0 is the no-effect control and ±100 the full control effect.

In the test the target is Cytochrome P450 2C9 (Homo sapiens) (UniProt P11712). The test is described as follows: Cytochrome panel assay with activity outcomes. Conditions: recombinant CYP, pro-luciferin dealkylation, luminescence, p450-cyp2c9; series mostly up to 57.1 µM.
Sequence of Cytochrome P450 2C9 (Homo sapiens) (P11712 whole entry, looked up): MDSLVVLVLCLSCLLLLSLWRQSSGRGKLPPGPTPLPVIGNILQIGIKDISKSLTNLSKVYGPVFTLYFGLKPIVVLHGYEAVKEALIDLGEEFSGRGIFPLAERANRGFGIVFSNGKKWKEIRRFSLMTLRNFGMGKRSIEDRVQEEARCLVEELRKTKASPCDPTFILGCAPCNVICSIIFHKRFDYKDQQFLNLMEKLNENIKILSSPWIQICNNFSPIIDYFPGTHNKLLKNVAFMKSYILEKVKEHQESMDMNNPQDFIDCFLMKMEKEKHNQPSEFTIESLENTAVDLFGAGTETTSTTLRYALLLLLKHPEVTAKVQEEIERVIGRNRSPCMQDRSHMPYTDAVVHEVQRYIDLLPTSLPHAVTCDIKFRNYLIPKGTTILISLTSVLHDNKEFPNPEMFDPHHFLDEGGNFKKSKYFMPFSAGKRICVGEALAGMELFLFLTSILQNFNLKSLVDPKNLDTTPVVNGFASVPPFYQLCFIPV
Consider `c1cc(CN2CCCCC2)cc(OCCCNc2nc3ccccc3s2)c1`, for which the AC50 entry is “inactive”. Consider `c1c[nH]c(CN2CCN(Cc3ncc[nH]3)CC2)n1`, for which the activity, negative = inhibition was -13% [at 11.4 µM].

Regarding `COc1ccc(-c2cc(C(F)(F)F)n3nc(C(=O)NCc4ccco4)c(Cl)c3n2)cc1`, the AC50 is 0.398 µM (active).

In the case of `Cc1ccc(Cn2ccc(NC(=O)c3cc4nc(-c5ccco5)cc(C(F)(F)F)n4n3)n2)cc1`, the AC50 result is “inactive”. Still for that read-out and setting: then `Cc1cc(CC(=O)O)n(C)c1C(=O)c1ccc(Cl)cc1`, with “inactive”; and `Cc1ccccc1NC(=O)C1CC(=O)N(c2ccc3c4c(cccc24)CC3)C1` (centres undefined), with “inactive”. Regarding `COc1cc2ccccc2cc1C(=O)Nc1ccc(S(=O)(=O)Nc2cc(C)on2)cc1`, the AC50 is 12.6 µM (active). On to `Clc1ccccc1-c1nc(N2CCNCC2)c2ccccc2n1`, for which the activity, negative = inhibition was 2.98% [at 2.29 µM]. For the compound `O=C(CC1CCCC1)Nc1ccc2c(c1)CCC2`, the AC50 result was “inactive”.

`NNc1nncc2ccccc12`: the AC50 result is “inactive”. Still for that read-out and setting: for `C#CCn1c(=O)c2c(ncn2C)n(C)c1=O` the value was “inactive”; for `COc1ccccc1Cn1nnc2c(=O)[nH]c(C3CCN(C(=O)c4ccc(C)cc4)CC3)nc21`, 5.62 µM (active). On to `CCOC(=O)c1c(C(C)(C)C)oc2ccc(O)cc12`, for which the AC50 was 20 µM (active).

As to `O=C(O)CSc1ccn(Cc2ccccc2)c1`, the activity, negative = inhibition was -1.85% [at 11.4 µM]. As for `CC(=O)NC1=NC(=O)C(C)S1` (centres undefined), the AC50 result is “inactive”.

With `C/C(=N\NC(=S)Nc1cccc(C)c1)c1ccccc1`, the AC50 was 6.31 µM (active). In the case of `S=C1NC2=C(C(c3ccc(Br)cc3)N1)N1CCC2CC1` (centres undefined), the AC50 is 22.4 µM (active).

`Cn1c(=O)c2[nH]c(CCC(=O)O)nc2n(C)c1=O`: the activity, negative = inhibition is 24.4% [at 11.4 µM].

On to `N#Cc1cc2nc(O)c(O)nc2cc1[N+](=O)[O-]`, for which the AC50 entry was “inactive”. Still for that read-out and setting: for `COC(=O)[C@@]1(Cc2ccc(OC)cc2)[C@H]2c3cc(C(=O)N(C)C)[nH]c3C[C@H]2CN1C(=O)c1ccccc1` the value was 3.98 µM (active); for `COc1cccc(-c2noc(Cn3nc(C)c([N+](=O)[O-])c3C)n2)c1`, 4.47 µM (active). With `CCC/C=C(\CCC)C(NC(=O)c1ccc(C(F)(F)F)cc1)c1ccc(C(F)(F)F)cc1` (centres undefined), the AC50 result was “inactive”. As for `CCC[C@@H]1C[C@@]1(CCC)C(NC(=O)c1ccco1)c1ccc(Cl)cc1` (some centres undefined), the AC50 was 15.8 µM (active). As to `CC(=O)N(O)CCCCCNC(=O)CCC(=O)N(O)CCCCCNC(=O)CCC(=O)N(O)CCCCCN`, the activity, negative = inhibition was -3.39% [at 25.6 µM].

Regarding `Nc1c(S(=O)(=O)c2ccccc2)c2nc3ccccc3nc2n1Cc1ccco1`, the AC50 is 3.55 µM (active). For the compound `CCN1CCC[C@H]1CNC(=O)c1cc(S(N)(=O)=O)ccc1OC`, the AC50 entry is “inactive”. `CNc1cc(-c2ccccc2CN(C)C)ncn1`: the activity, negative = inhibition is 24.8% [at 2.29 µM].

Take `O=C(c1cccc(F)c1)N1CCC2(CCCN(c3ccc(-c4ccccc4)cc3)C2)CC1`: the AC50 is 15.8 µM (active).

For the compound `CCOc1ccc(OCc2ccc(C(=O)NCc3cccnc3)o2)cc1`, the AC50 is 12.6 µM (active).

Regarding `COc1ccccc1C(=O)O/N=C1/CCCc2c1ccc(OC)c2[N+](=O)[O-]`, the AC50 is 12.6 µM (active). As for `Cc1cc(N2CCN(C)CC2)nc2ccc(NC(=O)CCC(=O)NCc3ccco3)cc12`, the AC50 result is “inactive”.

Turning to `O=C(O)CC(c1ccccc1)n1cnnn1` (centres undefined), the AC50 result was “inactive”. The same measure, in the same setting: for `CS(=O)(=O)N1CCC2(CC1)CN(C(=O)Nc1ccccc1)C2` the value was “inactive”. The same measure, in the same setting: then `Cn1cccc1CC(=O)N/N=C\c1cccs1`, with “inactive”; and `COC(=O)N1CCC2(CCCN(Cc3ccccc3)C2)CC1`, with “inactive”. `CCOC(=O)C1=C(c2ccccc2)OC(N)=C(C#N)C1c1ccc(Cl)s1` (centres undefined): the AC50 result is “inactive”. In the case of `O=C(CN1CCN(S(=O)(=O)c2ccccc2)CC1)NC(=O)NCc1ccccc1`, the AC50 entry is “inactive”. On the same count and under the same terms, then `Cc1ccc(NCCC(=O)c2ccc(Cl)cc2)cc1C`, with “inactive”. Turning to `CC[N+](C)(CC)CCOC(=O)C1c2ccccc2Oc2ccccc21`, the AC50 result is “inactive”. `C#CCCCO/N=C1/C[C@@H](O)[C@@H](O)[C@@H]2[C@H]3C(=O)N(c4ccc(F)cc4F)C(=O)[C@@H]3CC[C@@H]12`: the activity, negative = inhibition is 7.37% [at 11.4 µM]. With `O=[N+]([O-])c1ccc(Nc2nc3ccccc3s2)cc1`, the AC50 was 1.26 µM (active). Turning to `C[C@@H](CN1c2ccccc2Sc2ccccc21)N(C)C`, the AC50 result is “inactive”.

With `O[C@]1(c2ccccc2)c2ccccc2NC2=NCCN21`, the activity, negative = inhibition was 3.96% [at 11.4 µM]. For `CCN(CC)CCNC(=O)c1cc(Br)c(N)cc1OC`, the AC50 entry was “inactive”. Turning to `C[N+]1(C)CCc2cc3c(cc2[C@@H]1[C@@H]1C(=O)Oc2c1ccc1c2OCO1)OCO3`, the AC50 result was “inactive”. Take `CCn1cc(C(=O)O)c(=O)c2cc3c(cc21)OCO3`: the AC50 entry is “inactive”. Still for that read-out and setting: then `Cc1c(NC(=O)CSc2nnc3c4ccccc4n(CCc4ccccc4)c3n2)c(=O)n(-c2ccccc2)n1C`, with 0.708 µM (active).

As to `CCOC(=O)CCN1C(=O)[C@H]2[C@H]3[C@H](O)[C@H](O)C/C(=N/OC/C=C(\C)CCC=C(C)C)[C@@H]3CC[C@@H]2C1=O`, the activity, negative = inhibition was 7.78% [at 11.4 µM].

On to `Cn1nc(C(F)(F)F)c(/C=N/OCc2c(Cl)cccc2Cl)c1Cl`, for which the AC50 was 1.58 µM (active). Take `CCC(CC)C(=O)Nc1ccc(C)c(O)c1`: the AC50 is 3.16 µM (active).

Consider `CC(=O)Nc1ccc2c(c1)OCCO2`, for which the AC50 entry was “inactive”.

Take `CN(C)CCNC(=S)Nc1cccc(Cl)c1`: the AC50 entry is “inactive”. In the case of `COCC(=O)N1CCC2(CCCN(Cc3ccccc3)C2)CC1`, the AC50 result was “inactive”. Consider `CN(C)c1ccc(O)c2c1C[C@H]1C[C@H]3[C@@H](N(C)C)C(=O)C(C(N)=O)=C(O)[C@]3(O)C(=O)C1=C2O`, for which the activity, negative = inhibition was -3.59% [at 25.6 µM]. Turning to `N#CCCn1c(=O)c(CCc2ccccc2)nc2cnc(Oc3ccccc3)nc21`, the AC50 is 7.94 µM (active). With `COCCn1c(=O)c(C)nc2cnc(N3CCNCC3)nc21`, the AC50 entry is “inactive”. As for `CCN(CC)CCOC(=O)[C@@H](c1ccccc1)C1CCCCC1`, the AC50 result was “inactive”. Take `CCN(CC)CC[n+]1ccc2c(C)c3[nH]c4ccc(O)cc4c3c(C)c2c1`: the activity, negative = inhibition was -0.365% [at 11.4 µM].

Regarding `CCCOc1ccc(Cn2c(C)nc([N+](=O)[O-])c2SCC(O)COC)cc1[N+](=O)[O-]` (centres undefined), the AC50 was 11.2 µM (active). Same read-out and setting: for `COC(=O)C1=C(C)OC(N)=C(C#N)C1C1CCCCC1` (centres undefined) the value was 10 µM (active). For the compound `C(=N\n1cnnc1)/c1cccn1-c1ccccc1`, the AC50 was 5.01 µM (active). Regarding `CCc1c2c(nc3cccc(OC)c13)OC(CC)C2` (centres undefined), the AC50 result is “inactive”.

In the case of `CCOC(=O)c1[nH]c2ccc(OC)cc2c1NC(=O)c1ccc2c(c1)OCO2`, the AC50 was 14.1 µM (active). `CCOC(=O)c1oc2ccccc2c1NC(=O)c1ccc(S(=O)(=O)N(C)C)cc1`: the AC50 is 0.562 µM (active).
